For 11 sequences, sensor-assay potency score (higher = more potent) results are on record in the OligoGym collection.
Also: reference of the scale not given here.

The target in the test is AP3B1. Kind of test: pooled miR-30 sensor sort-seq; sequence = guide strand. The following applies: shRNA.
Consider TTTCTTTGAATTGACATAGTTG, for which the sensor-assay potency score (higher = more potent) is -0.577. For the sequence TAAACATATACCAACTTCTTGA, the sensor-assay potency score (higher = more potent) was -0.605. As for TAGATCTTCATTCTTCTTCAAA, the figure is -0.874.

In turn, TTCTTTATAACAACCACACTTT yielded a sensor-assay potency score (higher = more potent) of 0.0495. The sequence TTGCTTTAGATCTTCATTCTTC had a sensor-assay potency score (higher = more potent) of 0.267. The result for TAAACCTTCAAGATCAGCCATC reads -0.757; that for TACATTCGGAACAATAAGCTGC, 0.383; that for TTATGAATCAGATCTATTCTGT, 0.754. The result for TTCTTCAGCATATCGAACCAGG reads -0.815; that for TTTGAATTGACATAGTTGCTAT, -0.399. The result for TACTTCTACATTTCGAACTGAT reads 0.236.
